Sampled rows, rich in hits. Any-hit rate of the full collection: about 2.8%.
FEN1 inh: blocks human flap endonuclease 1 | Potency, µM (series often up to 114 µM), for the others: at the top dose activity change, negative = inhibition, hits mostly inhibitors | AID 588795 | P39748 | Recombinant FEN1 flap cleavage, fluorescence, 15 min | actives 0.35% (n = 390,000); also: potency is read from the fitted curve at half-maximal effect; % is scaled to controls: 0 for no effect and ±100 for the full control effect; nearly all actives have a fitted effect of over 65% in size
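Quantitative HTS format: each compound was titrated, incubated with 10 nM nuclease for 15 min at room temperature, then challenged with flap substrate at 50 nM final. Signal change over 15 min gave concentration–effect curves.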
POLI inh: DNA polymerase iota (human) inhibition; Q9UNA4; Pol iota fluorescent replication assay, 10 min; Potency, µM (titrated, usually from 115 µM), for the others: at the top dose activity, negative = inhibition, usual class: inhibitors; actives 1% (n = 390,000); AID 588590; also: potency is read from the fitted curve at half-maximal effect
Target sequence (Q9UNA4 whole entry, looked up): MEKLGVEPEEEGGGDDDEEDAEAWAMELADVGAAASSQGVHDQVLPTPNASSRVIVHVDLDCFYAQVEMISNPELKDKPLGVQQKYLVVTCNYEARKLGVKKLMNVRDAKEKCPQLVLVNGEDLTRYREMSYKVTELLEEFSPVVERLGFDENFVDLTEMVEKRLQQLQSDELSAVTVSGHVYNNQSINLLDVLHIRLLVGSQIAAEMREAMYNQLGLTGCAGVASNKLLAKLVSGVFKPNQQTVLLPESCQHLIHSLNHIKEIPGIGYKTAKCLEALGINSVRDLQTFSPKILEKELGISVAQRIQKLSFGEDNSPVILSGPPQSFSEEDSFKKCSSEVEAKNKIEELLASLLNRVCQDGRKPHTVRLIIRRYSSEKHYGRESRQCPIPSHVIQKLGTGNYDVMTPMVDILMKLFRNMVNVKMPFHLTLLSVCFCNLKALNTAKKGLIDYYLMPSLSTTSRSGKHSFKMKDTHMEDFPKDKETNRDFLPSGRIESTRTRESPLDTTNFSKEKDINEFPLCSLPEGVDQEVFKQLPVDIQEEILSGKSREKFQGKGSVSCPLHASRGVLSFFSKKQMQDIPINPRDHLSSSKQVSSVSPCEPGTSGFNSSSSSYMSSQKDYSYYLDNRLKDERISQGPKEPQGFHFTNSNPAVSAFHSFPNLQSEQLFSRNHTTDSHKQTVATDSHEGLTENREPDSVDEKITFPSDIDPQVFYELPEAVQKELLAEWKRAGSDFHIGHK
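Fluorescent replication assay read twice, at 0 min and 10 min after adding 50 nM (final) substrate. Enzyme (10 nM) and compounds were first incubated 15 min at room temperature; enzyme-free buffer wells were negative controls.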
POLH inh: inhibitors of human DNA polymerase eta | recombinant Pol eta, fluorescent DNA replication assay | actives 1.2% (n = 390,000) | Q9Y253 | Potency, µM (highest dose often 114 µM), for inactives: at the highest dose activity change, negative = inhibition, most hits filed as inhibitors; also: potency is read from the fitted curve at half-maximal effect; % is scaled to controls: 0 for no effect and ±100 for the full control effect
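Pol eta at 10 nM preincubated with compounds 15 min at room temperature; reaction started with fluorescent substrate (50 nM final) and read kinetically at 0 and 10 min.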
PI5P4K alpha inh: inhibitors of human PI5P4K alpha; P48426; PI5P4Kalpha enzyme, ADP-Glo luminescence, 60 min; active compounds read low; max response, %; actives 1.2% (n = 330,000); active = max response of -50% or lower; inconclusive = between -30% and -50%; inactive = -30% or higher; also: value at the top dose of about 77 µM; % is scaled to controls: 0 for no effect and ±100 for the full control effect
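Reactions run in 0.038 M HEPES pH 7.4, 0.28 mM EGTA, 0.1% CHAPS and 5% DMSO, with PI5P4Kalpha, substrate, compound and 5 microM ATP final, one hour at room temperature. Readout is ADP-Glo luminescence.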
POLK inh: blocks human DNA polymerase kappa activity | Q9UBT6 | Potency, µM (highest dose often 107 µM), inactives show at the top dose activity, negative = inhibition, actives largely listed as inhibitors | actives 0.53% (n = 400,000) | purified Pol kappa, fluorescent DNA synthesis assay, 10 min; also: potency is read from the fitted curve at half-maximal effect; % is scaled to controls: 0 for no effect and ±100 for the full control effect
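Readout: fluorescence, taken kinetically at 0 and 10 min. Conditions: 10 nM Pol kappa, 15 min RT compound preincubation, 50 nM substrate final. Controls: enzyme-free buffer wells.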
POLB inh: inhibitors of human DNA polymerase beta; P06746; Pol beta primer extension/strand displacement, fluorescence kinetic; Potency, µM (doses to about 114 µM), for the others: top-dose activity change, negative = inhibition, hits mostly inhibitors; actives 1.3% (n = 340,000); AID 485314; also: potency is read from the fitted curve at half-maximal effect; % is scaled to controls: 0 for no effect and ±100 for the full control effect
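Reaction started by 50 nM substrate onto compound-treated Pol beta (10 nM, 15 min preincubation, room temperature); plates read at 0 min and 10 min. Normalized concentration-effect data fitted by four-parameter Hill equation.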
Numbers without * were called inactive; ? = inconclusive; nt = no result shown; [ ] = dose if it differs, or a comment. Unless noted, calls follow the shape of the dose curve; as a rule, active = well fitted curve in the direction sought with a large enough effect; inconclusive = small, poorly fitted or top-dose-only effect, or another doubt; inactive = no such curve, though single readings can be large; an effect the other way counts as inactive or inconclusive.

SMILES	FEN1 inh	POLI inh	POLH inh	PI5P4K alpha inh	POLK inh	POLB inh
CC1=C(C(=O)Nc2ccccc2)C(c2ccc(Cl)cc2)n2c(s/c(=C/c3cccc(OCC(=O)O)c3)c2=O)=N1 (centres undefined)	?	?	56.2µM*	?	-12.6%	79.4µM*
Cc1ccc(N=C2NC(=O)/C(=C/c3cccs3)S2)cc1C	1.0%	3.9%	-14.9%	-20.1	0.5%	10µM*
COc1ccc(O)c(/C=N/NC(=O)c2cccc(N3CCCC3=O)c2)c1	-1.0%	?	-9.3%	0.3	0.4%	17.5%
CCOC(=O)c1sc(N2C(=O)C(O)=C(C(=O)c3ccc(C)o3)C2c2cccc([N+](=O)[O-])c2)nc1C (centres undefined)	16.2%	36.1%	-7.9%	-51.2*	-1.0%	-11.4%
O=[N+]([O-])c1ccccc1/C=C/C=N/n1c(-c2ccco2)n[nH]c1=S	-9.0%	-15.1%	-3.7%	-6.4	-6.5%	-1.0%
CCOc1ccc(CN2CCN(c3ncnc4scc(-c5ccccc5)c34)CC2)cc1	-4.7%	120.6%	-17.9%	4.3	1.0%	6.8%
O=C(Nc1ccc2ccccc2c1)C(c1ccc(C(F)(F)F)cc1)n1c(=O)c(-c2cc3ccccc3[nH]2)nc2ccccc21 (centres undefined)	nt	nt	nt	-5.7	nt	nt
CN1CCc2[nH]c3ccc(C(=O)NN)cc3c2C1	?	?	-16.4%	nt	?	39.8µM*
CC1=C(C#N)C(=O)NC(=O)/C1=C/c1ccc(-c2ccc(S(N)(=O)=O)cc2)o1	-18.9%	?	14.1µM*	-95.9*	?	?
Cc1ccccc1CSCCNC(=O)CN(c1ccccc1)S(=O)(=O)N(C)C	-20.5%	-23.1%	-2.4%	nt	-5.7%	16.7%
c1ccc(-c2ccc(N3CCCC4(CCNCC4)C3)cc2)cc1	nt	nt	nt	nt	-17.1%[60.1 µM]	nt
COC(=O)C1=C(C)N(c2ccc(C)c(C)c2)/C(=C/c2ccco2)C1=O	-0.1%	?	-3.2%	?	-20.8%	22.4µM*
O=S(=O)(c1ccc(Cl)cc1)c1nc(-c2cccs2)oc1SCc1ccc(F)cc1	-13.4%	18.5%	-18.6%	nt	3.8%	-3.7%
CCOC(=O)N1CCC(N2Cc3cccc(C(=O)NCc4ccc5c(c4)OCO5)c3C2=O)CC1	3.0%	44.7µM*	?	-27.6	-51.4%	25.1µM*
COc1ccc(-c2cc(C(F)(F)F)n3nc(C(=O)NCC45CC6CC(CC(C6)C4)C5)cc3n2)cc1	-23.8%	89.1µM*	-5.3%	nt	-20.4%	?
Cc1ccc(/C=C/C(=O)NC2CCCCCCC2)o1	-5.5%	?	-10.3%	-55.2*	-14.9%	0.7%
CCc1cccc2c(C(O)(c3c[nH]c4c(CC)cccc34)c3c[nH]c4c(CC)cccc34)c[nH]c12	1.8%	7.3%	nt	nt	-3.7%	nt
COc1ccc(C(=O)OCC(=O)Nc2ccc3[nH]c(=O)[nH]c3c2)cc1	10.9%	30.1%	-22.0%	2.8	-11.7%	nt
C[Se]CCC(N)C(=O)O (centres undefined)	nt	nt	nt	nt	-2.6%[60.1 µM]	nt
Cc1ccc(S(=O)(=O)N2CCCCC2)cc1NC(=O)C1CC(=O)N(Cc2ccco2)C1 (centres undefined)	-1.4%	-3.3%	-12.8%	1.1	-1.9%	nt
COC(=O)c1ccc(=O)c2nc3/c(=C/O)c(O)cc(=O)c3[nH]c12	39.8µM*	?	28.2µM*	-74.0*	14.1µM*	?
CC(=O)Oc1c2occc2cc2ccc(=O)oc12	-15.4%	?	?	-0.2	?	50.1µM*
CC(=O)Oc1ccc2nonc2c1OC(C)=O	10µM*	3.55µM*	nt	nt	3.16µM*	nt
COc1ccc(Br)cc1/C=C/C(=O)c1ccc(NC(C)=O)cc1	?	100µM*	?	-2.4	-18.5%	20.0%
Cc1cc(C)c2nc(-c3ccccn3)cc(C(=O)NCc3cc(C)n(C)n3)c2c1	3.5%	17.4%	-10.2%	-7.8	0.5%	39.8µM*
SMILES	FEN1 inh	POLI inh	POLH inh	PI5P4K alpha inh	POLK inh	POLB inh
CCCC(CCC(=O)Nc1cc([N+](=O)[O-])ccc1O)C(=O)O (centres undefined)	1.3%	-11.0%	4.7%	5.6	-14.7%	22.4µM*
c1ccc(Nc2c(-c3ccco3)nc3ccccn23)cc1	0.8%	45.7%	-7.4%	-8.4	-5.2%	2.9%
CCOc1ccc(NC(=O)CSc2nc3ccsc3c(=O)n2CCCCC(=O)O)cc1	nt	nt	-98.9%	-65.0*	nt	nt
Oc1ccc(Oc2ccc(Oc3ccc(O)cc3)cc2)cc1	1.4%	20.7%	-27.4%	5.3	0.2%	-11.9%
C1CNCCNCCCNCCNC1	nt	nt	nt	nt	nt	23.0%
CN(CCO)c1ccc(C=NNc2ccc([N+](=O)[O-])cc2S(=O)(=O)Nc2ccccc2C(=O)O)cc1	79.4µM*	?	?	-54.9*	-37.5%	nt
Cc1ccc(-c2nc3ncccc3o2)cc1NC(=O)c1cccnc1	0.1%	12.1%	1.8%	3.0	-1.3%	?
COc1cc(/C=C2/C(=O)NN(c3cccc(Cl)c3)C2=O)cc(OC)c1O	-6.9%	?	-13.4%	?	-6.9%	?
Cc1ccc(OCCC(=O)OCC(=O)Nc2ccc(Cl)cn2)cc1	-5.2%	?	15.8µM*	-14.7	-37.8%	-21.4%
O=C(NNC(=S)Nc1ccc(C(=O)O)c(O)c1)c1ccncc1	-8.8%	34.0%	-16.5%	-85.5*	-8.1%	nt
COc1ccc(-c2cc(C(=O)NCc3ccccc3)c3c(-c4ccccc4)[nH]nc3n2)cc1	0.3%	8.2%	-11.5%	nt	15.9%	32.7%
CCC(/C=C1\Sc2ccc(OC)cc2N1CCO)=C\c1sc2ccc(OC)cc2[n+]1CCO	35.5µM*	?	14.1µM*	-78.2*	?	22.4µM*
CCCCCC(=O)Nc1ccc(-c2csc(N)n2)cc1	9.4%	62.3%	-12.6%	-11.9	-23.7%	?
COc1ccc(Br)cc1S(=O)(=O)N(CC(=O)N1CCN(C)CC1)c1ccccc1	0.8%	14.4%	-6.6%	3.6	-9.6%	-15.1%
CCc1ccc(-n2c(SCC(=O)N3Cc4ccccc4CC3C(=O)O)nnc2-c2ccncc2)cc1 (centres undefined)	-3.1%	33.4%	22.4µM*	-9.1	-8.0%	2.9%
COc1ccc(S(=O)(=O)/N=C2/NC(=O)/C(=C/c3ccco3)S2)cc1	-7.6%	?	17.8µM*	-14.9	-10.5%	31.6µM*
C(=C\c1ccco1)/c1ccc2ccccc2n1	6.8%	?	-21.5%	-29.9	?	10µM*
COc1ccc(/C=C2\SC(=O)N(CCCC(=O)Nc3ccc(C(=O)O)cc3)C2=O)cc1OC	1.2%	-4.2%	-20.7%	-8.9	-2.5%	1.5%
COc1cccc(/C=N/NC(=O)c2cc(-c3cccn3C)n[nH]2)c1	3.7%	?	?	0.0	?	35.5µM*
COc1ccc(C2C(C(C)=O)=C(C)N=c3s/c(=C\c4cc(C)n(C)c4C)c(=O)n32)c(OC)c1 (centres undefined)	?	-8.2%	-24.2%	12.4	-12.2%	12.2%
CCOc1ccc(C(=O)Nc2ccc(N3CCN(C)CC3)cc2)cc1Br	-0.3%	37.5%	4.0%	-7.6	-1.4%	0.5%

Screening results (PubChem)
